Assay results reported in PubChem BioAssay (NCATS).
Results filed as inconclusive are left out. Where a call stands in place of a potency, no number is given. Calls of active or inactive are those of the source. The call rests on the fitted dose curve; in most records, active means well fitted cell-killing curve with a large enough effect; inconclusive means small, poorly fitted or top-dose-only effect, or effect the other way; inactive means no such curve, though single readings can be large or run the other way.

assay: Quantitative High-Throughput drug screen in 47 multiple myeloma cell lines against the NCATS MIPE library collection: KMS12PE_JCRB cell viability assay (AID 1918972); settings: KMS12PE myeloma viability, CellTiter-Glo ATP, 48 h; series mostly up to 45.8 µM; further: nearly all actives have a fitted effect of over 30% in size
Method in brief: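 Steps: seed 500 cells per well; pin-transfer MIPE 4.0 library; incubate 48 h at 37C, 5% CO2, humidified; add CellTiter-Glo, 5 min room temperature; read luminescence.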
Potency means the concentration at half of the fitted maximal effect.

Which Potency does the source give for `O=C(c1ccccc1)c1ccc2n1CCC2C(=O)O` (stereo not drawn) here?
The Potency was “inactive”.

With `CC[C@]1(O)C[C@H]2CN(CCc3c([nH]c4ccccc34)[C@@](C(=O)OC)(c3cc4c(cc3OC)N(C=O)[C@H]3[C@@](O)(C(=O)OC)[C@H](OC(C)=O)[C@]5(CC)C=CCN6CC[C@]43[C@@H]65)C2)C1` as the compound, how does the Potency read?
The Potency was 0.0743 µM (active).

With `Cc1cc(O)c2c(c1)C(=O)c1cc(O)cc(O)c1C2=O` as the compound, how does the Potency read?
Its Potency is “inactive”.

Which Potency does the source give for `Nc1ccc(S(N)(=O)=O)cc1` here?
The Potency was “inactive”.

With `O=C(NCC1CCCCN1)c1cc(OCC(F)(F)F)ccc1OCC(F)(F)F` (stereo not drawn) as the compound, how does the Potency read?
Its Potency is 2.09 µM (active).

With `Cc1cc(=O)oc2cc(O)ccc12` as the compound, how does the Potency read?
Its Potency is “inactive”.

For `Nc1ccn([C@@H]2O[C@H](CO)[C@@H](O)C2O)c(=O)n1` (stereo partly drawn), which Potency is on record?
The Potency was “inactive”.

Which Potency does the source give for `NC(=O)Cc1cccc(C(=O)c2ccccc2)c1N` here?
Its Potency is “inactive”.

With `COC(=O)C1=C(C)NC(C)=C(C(=O)OC(C)C)C1c1cccc2nonc12` (stereo not drawn) as the compound, how does the Potency read?
Its Potency is “inactive”.

For `COc1ccc(C2(C#N)CCC(C(=O)O)CC2)cc1OC1CCCC1` (stereo not drawn), which Potency is on record?
Its Potency is “inactive”.

For `CCC(C)(Oc1ccc(C2(c3ccc(OC(C)(CC)C(=O)O)cc3)CCCCC2)cc1)C(=O)O` (stereo not drawn), which Potency is on record?
The Potency was “inactive”.

For `Cc1cc(C2CCCCC2)n(O)c(=O)c1`, which Potency is on record?
Its Potency is 11.8 µM (active).

With `CC1(C)C(=O)N(CCN2CCC(C(=O)c3ccc(F)cc3)CC2)c2ccccc21` as the compound, how does the Potency read?
Its Potency is 10.5 µM (active).

For `COCCCOc1ccnc(CS(=O)c2nc3ccccc3[nH]2)c1C` (stereo not drawn), which Potency is on record?
Its Potency is “inactive”.

Which Potency does the source give for `N=C(N)c1ccc2cc(OC(=O)c3ccc(N=C(N)N)cc3)ccc2c1` here?
The Potency was “inactive”.

Which Potency does the source give for `O=C(NOCC1CC1)c1ccc(F)c(F)c1Nc1ccc(I)cc1Cl` here?
The Potency was 14.8 µM (active).

With `CN(C)c1ccc(O)c2c1C[C@H]1C[C@H]3[C@H](N(C)C)C(=O)C(C(N)=O)=C(O)[C@@]3(O)C(=O)C1=C2O` as the compound, how does the Potency read?
Its Potency is “inactive”.

For `Cc1c(C(=O)NN2CCCCC2)nn(-c2ccc(Cl)cc2Cl)c1-c1ccc(Cl)cc1`, which Potency is on record?
Its Potency is 14.8 µM (active).
